rTrxR1 inhibitor: qHTS Assay for Inhibitors of Mammalian Selenoprotein Thioredoxin Reductase 1 (TrxR1): qHTS; recombinant rTrxR1, NADPH fluorescence consumption, selenite substrate; Potency, µM (series often up to 114 µM), usual class: inhibitors; Thioredoxin reductase 1, cytoplasmic (Rattus norvegicus), O89049; hit rate 1% among 390,000; AID 588453, 2011; note: nearly all actives have a fitted effect of over 65% in size
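Rat TrxR1 (90 nM in the dispensed reagent) was pre-reduced with 400 uM NADPH for 5 min at room temperature, then incubated with compound for 15 min. After 400 uM selenite was added, NADPH fluorescence (Ex 340/Em 450 nm) was followed for 8 min.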
GALK inh: qHTS Assay for Inhibitors of Human Galactokinase (GALK) | P51570 | Purified GALK, Kinase-Glo residual ATP luminescence | Potency, µM (highest dose often 57.5 µM), actives largely listed as inhibitors | hit rate 0.007% among 270,000 | AID 1868, 2009
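Galactose (100 uM) and ATP (35 uM) were turned over by 5 nM GALK for 1 h at RT. Kinase-Glo Plus then converted the remaining ATP into a luminescent signal.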
RORg inh: qHTS for inhibitors of ROR gamma transcriptional activity; Nuclear receptor ROR-gamma (Mus musculus), P51450; Drosophila S2 Gal4-RORgamma UAS-luciferase reporter, 20 h; Potency, µM (top dose mostly 53.6 µM), most hits filed as inhibitors; hit rate 5.4% among 310,000; AID 2551, 2010; note: nearly all actives have a fitted effect of over 60% in size
Target sequence (P51450 whole entry, looked up, the tested form may be a part): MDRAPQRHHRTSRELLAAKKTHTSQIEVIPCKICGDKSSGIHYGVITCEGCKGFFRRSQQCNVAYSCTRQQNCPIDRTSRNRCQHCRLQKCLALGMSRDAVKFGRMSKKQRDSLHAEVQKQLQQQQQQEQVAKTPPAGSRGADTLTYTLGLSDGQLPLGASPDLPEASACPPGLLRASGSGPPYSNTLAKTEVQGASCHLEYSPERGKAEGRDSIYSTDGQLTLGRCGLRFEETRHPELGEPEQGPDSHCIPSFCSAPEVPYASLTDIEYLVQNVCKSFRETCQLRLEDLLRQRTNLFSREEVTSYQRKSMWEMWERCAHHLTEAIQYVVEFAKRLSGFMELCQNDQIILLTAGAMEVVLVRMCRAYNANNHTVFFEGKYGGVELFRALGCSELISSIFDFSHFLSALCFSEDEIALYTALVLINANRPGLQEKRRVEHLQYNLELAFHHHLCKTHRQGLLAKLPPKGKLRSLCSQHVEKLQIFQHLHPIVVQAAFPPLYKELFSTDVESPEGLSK
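Read-out: Photinus luciferase luminescence; inhibitors lower reporter signal. Insect Schneider cells with Gal4-ROR gamma fusion under metallothionein promoter, UAS reporter; 700 uM final copper sulfate induction, 20 hr, ambient temperature.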
Coupling enz: qHTS Assay for Inhibitors of Fructose-1,6-bisphosphate Aldolase from Giardia Lamblia: Coupling assay counterscreen; coupling enzyme system counterscreen, AmpLite Red fluorescence; activity change, negative = inhibition, % at 58.2 µM, hits read low; hit rate 0.67% among 290,000; AID 2472, 2010; in the data active = activity change below about -30%
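First, compound is pin-transferred into glyceraldehyde-3-phosphate coupling-enzyme reagent at 57.5 uM final and held 10 min at RT. Next, substrate, coupling system and AmpLite Red are added. After 20 min RT, fluorescence (525/598 nm) is read.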
TrxR1 substrate: qHTS Assay for Substrates of Mammalian Selenoprotein Thioredoxin Reductase 1 (TrxR1): qHTS; Thioredoxin reductase 1, cytoplasmic (Rattus norvegicus), O89049; purified TrxR1 substrate turnover, NADPH consumption readout; Potency, µM (titrated, usually from 114 µM); hit rate 0.01% among 390,000; note: nearly all actives have a fitted effect of over 50% in size
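Rat TrxR1, dispensed at 90 nM, was prereduced with 400 uM NADPH (final) for 5 min at ~22 deg C, then incubated with compound 15 min before 400 uM selenite. A first-read NADPH fluorescence drop versus no-compound background flagged substrates.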
VP16 counter: VP16 counterscreen qHTS for inhibitors of ROR gamma transcriptional activity. Potency, µM (highest dose often 53.6 µM), hits mostly inhibitors. Drosophila S2 Gal4-VP16 UAS-luciferase, luminescence, 20 h. hit rate 3.5% among 310,000;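 note: Gal4-VP16 expression switched on by copper sulfate through the metallothionein promoter; nearly all actives have a fitted effect of over 50% in size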
A number is an active result; 0 = inactive; ? = inconclusive; - = no result given; [ ] = another dose, or the depositor's remark. Compounds with a hit are over-represented: about 5.9% of the library has one in this group of screens. Unless noted, calls come from the whole dose curve; as a rule, active = well fitted curve in the direction sought with a large enough effect; inconclusive = small, poorly fitted or top-dose-only effect, or another doubt; inactive = no such curve, though single readings can be large; an effect the other way counts as inactive or inconclusive.

SMILES	rTrxR1 inhibitor	GALK inh	RORg inh	Coupling enz	TrxR1 substrate	VP16 counter
NC(=S)Cc1nc(-c2ccc(Cl)cc2)cs1	0	0	5µM	0	0	?
Cn1c(O)c(C=NC(CC(N)=O)C(=O)O)c(=O)n(C)c1=O (stereo not drawn)	-	0	0	0	-	0
COCCn1c(N)c(C#N)c2nc3ccccc3nc21	0	0	0	0	0	0
CCOC(=O)N1CCN(C(=O)CCCn2c(=S)[nH]c3ccc(Br)cc3c2=O)CC1	0	0	13µM	0	0	?
c1ccc2c(c1)CCN(c1ncnc3c1[nH]c1ccccc13)C2	0	0	13µM	0	0	6.3µM
CNC(=O)CCCN1C(=O)CCn2nc(-c3cn(C)c4ccccc34)cc21	0	-	-	-	0	-
O=C(/C=C/c1ccccc1[N+](=O)[O-])N1CCCCC1	0	0	0	0	0	0
C=CCS/C(=N\n1cnc2ccccc2c1=O)N1CCCCC1	0	0	0	0	0	0
CCCCC(=O)NC(=S)Nc1c(C)cc(Br)cc1C	0	-	5.6µM	0	0	?
O=C1CCOc2cc(OCc3ccccc3)ccc21	0	0	?	0	0	?
C/C(=N\NC(=S)NCCc1ccccc1)c1ccc(Cl)cc1	0	0	3.5µM	0	0	3.2µM
Cc1ccc(-c2nn(-c3ccccc3)cc2/C=N/NC(=O)c2ccncc2)o1	0	0	2.8µM	0	0	11µM
Cc1ccc(S(=O)(=O)NCCC(=O)Oc2ccc3ccc(=O)oc3c2)cc1	56µM	0	0	0	0	0
COc1ccccc1Cn1c(=S)[nH]c2ccc(F)cc2c1=O	0	-	15.8µM	0	0	11.2µM
Cc1cccc(C(=O)NNC(=O)c2ccc(Cl)cc2)c1O	0	0	?	0	0	0
OC[C@H](O)[C@H](O)[C@@H](O)[C@@H](O)[C@@H]1SC(c2ccccc2)=NN1c1ccccc1	?	0	8.9µM	0	0	0
CC1CC(C)CN(C(=O)c2cccc(S(=O)(=O)Nc3cc(C(F)(F)F)ccc3Cl)c2)C1 (stereo not drawn)	0	0	?	0	0	0
O=C(c1ccccc1)c1nc[nH]c1C(=O)Nc1ccccc1	0	0	0.71µM	0	0	1.6µM
O=c1[nH]c(C2CCN(S(=O)(=O)/C=C/c3ccccc3)CC2)nc2c1nnn2Cc1ccc(F)cc1	0	0	0	0	0	0
COC(=O)N1CCC2(CC1)CN(c1ccc(-c3ccccc3)cc1)C2	-	-	0	0	-	0
CCCCS/C(N)=N/N=C/c1ccccc1O	0	0	0.63µM	0	0	1.1µM
Cc1cc(C(=O)COC(=O)c2ccc[nH]c2=O)c(C)n1C	0	0	?	0	0	?
COc1ccc([N+](=O)[O-])cc1NC(=O)Nc1ccc(OC)c(OC)c1	0	0	?	0	0	?
COc1ccc(NC(=O)C2CCN(S(=O)(=O)c3ccc(N4CCCC4=O)cc3)CC2)cc1OC	0	0	0	-	0	0
N#Cc1ccc2c(c1)C[C@]1(c3ccsc3)Oc3c(c(=O)oc4ccccc34)C2O1	-	-	?	0	-	0[10 µM]
SMILES	rTrxR1 inhibitor	GALK inh	RORg inh	Coupling enz	TrxR1 substrate	VP16 counter
O=C(c1ccco1)N1CCN(C(=O)c2cc3cc([N+](=O)[O-])ccc3oc2=O)CC1	0	0	0	0	0	0
CN(C(=O)C1CCCO1)C1CCS(=O)(=O)C1 (stereo not drawn)	0	-	-	-	0	-
COc1ccccc1Cn1c(=S)[nH]c2ccc(Br)cc2c1=O	0	-	2µM	0	0	5.62µM
N#Cc1cc2ccc(N3CCOCC3)cc2cc1C#N	0	0	0	-43	0	?
CCOc1ccc(NC(=S)N(CCCN2CCOCC2)Cc2cn(C)c3ccccc23)cc1	0	0	13µM	0	0	?
O=C(C[n+]1cc(Br)cc(Br)c1)c1ccc(I)cc1	0	-	-	-	0	-
COc1ccc(-c2csc(NC(=S)NC(=O)/C=C/c3ccco3)n2)cc1OC	0	0	7.9µM	0	0	14µM
c1ccc(CN=C2NN=C(c3cc4ccccc4o3)CS2)cc1	0	0	?	0	0	20µM
O=C(NC(=S)Nc1ccc(N2CCOCC2)c(Cl)c1)C(c1ccccc1)c1ccccc1	0	0	2.82µM	0	0	5.62µM
Cc1cccc(-n2c(-c3csc(C)c3)n[nH]c2=S)c1	0	0	4µM	0	0	8.9µM
COc1ccc(C=CC(C)=NNC(=O)c2ccncc2)cc1	0	-	-	-	0	-
Cc1cnn(C(=S)NCc2ccc(Cl)cc2)c1	0	0	6.3µM	0	0	7.1µM
O=C(NC(=S)Nc1cccc(S(=O)(=O)NC2=NCCC2)c1)c1cc(-c2ccco2)nc2ccccc12	25µM	-	0	0	0	0
Cc1ccc(C)c(NC(=S)NCCc2ccc(F)cc2)c1	0	0	2.5µM	0	0	3.2µM
c1ccc(COC[C@H]2CO2)cc1	-	-	0	0	-	0
O=C(c1ccccc1)N1N=C(C(F)(F)F)CC1(O)c1ccccc1O (stereo not drawn)	0	0	8.9µM	0	0	13µM
COc1ccc(CSCCc2n[nH]c(=S)n2-c2ccccc2)cc1	0	0	0	0	0	0
Cc1ccc(NC(=O)c2nc[nH]c2C(=O)N[C@@H](C)c2ccccc2)cc1	0	0	1.1µM	0	0	3.2µM
O=C(COc1ccc(/C=C\[N+](=O)[O-])cc1)N1CCOCC1	14µM	0	0	0	0	0
CCC(=O)N1CCN(c2ccccc2NC(=O)c2ccc([N+](=O)[O-])o2)CC1	0	0	?	0	0	?
Clc1ccccc1-c1ccc(/C=N/Nc2nncc(-c3ccccc3)n2)o1	0	0	1.4µM	0	0	10µM
CCCCN(C(=O)c1ccc([N+](=O)[O-])s1)c1c(N)n(CCCC)c(=O)[nH]c1=O	0	-	-	-	0	-
CCOc1cc(CNc2ccc(O)cc2)cc(Br)c1OCc1ccccc1	0	-	-	-	0	-
CCOC(=O)/C=C/C(=O)OCC(=O)Nc1ccc(Cl)cc1Cl	?	0	0	0	0	0
Cc1ccc(C(C)C)c(OCC(O)CN2CCN(c3ccccc3F)CC2)c1 (stereo not drawn)	0	-	-	-	0	-
C(=N\N(c1ccccc1)c1ccccc1)/c1ccc2c(c1)OCO2	0	0	0	0	0	0
C(=C\c1ccnc2ccccc12)/c1ccnc2ccccc12	0	-	-	-	0	-

Screens as filed in PubChem BioAssay.
